The record followed here is PubChem BioAssay.

The nature of test [1]: antimalarial activity against Dd2 strain (AID 2302;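 active means growth inhibition above 50% at the single 2 µM test dose, taken to imply half-maximal potency below 2 µM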;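 further: 0% = DMSO untreated growth and 100% = chloroquine plus artemisinin killed control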). The conditions noted are these: P. falciparum Dd2 in RBCs, LDH growth readout, 72 h; at 2 µM; stronger effect = higher value.
The nature of test [2]: HepG2 cytotoxicity, primary screen, cytotoxicity control for P. falciparum antimalarial project, cell-based, ATP luminescence (AID 2303;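 active means inhibition above 50%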;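 further: 0% = DMSO wells and 100% = digitonin-killed cells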). The conditions noted are these: HepG2 viability, 24-48 h, at 10 µM, stronger effect = higher value.
Test [3] concerns the target L-lactate dehydrogenase (Plasmodium falciparum (isolate CDC / Honduras)) (UniProt Q27743). Put plainly: PfLDH activity inhibition – cell lysate, 3D7 strain, counter-screen for P. falciparum growth inhibition project (AID 2304).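 Further: 0% = vehicle and 100% = reference inhibitor.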 The following applies: P. falciparum 3D7 crude extract, LDH APAD/NBT absorbance; at 2 µM; stronger effect = higher value. For orientation: A counterscreen serves to expose hits that act by an unwanted route or on another target.

Test [4] is described as follows: inhibition of 3D7 malaria parasite growth – strain 3D7 (AID 2306).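 Further: 0% = DMSO wells and 100% = chloroquine plus artemisinin control wells.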 The conditions noted are these: P. falciparum 3D7 erythrocytic growth, LDH absorbance, 72 h; at 2 µM; stronger effect = higher value.
Test [5] deals with Calcium-dependent protein kinase 1 (Plasmodium falciparum (isolate 3D7)) (UniProt P62344). Put plainly: PfCDPK1 kinase inhibitors, biochemical, TCAMS library (AID 1159585; cut-off not given, nearly all actives have IC50 up to about 0.98 µM;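 further: inhibitors leave more ATP so luminescence rises with inhibition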). The following applies: recombinant PfCDPK1, Kinase-Glo ATP depletion luminescence.
Calcium-dependent protein kinase 1 (Plasmodium falciparum (isolate 3D7)), sequence (P62344 whole entry, looked up): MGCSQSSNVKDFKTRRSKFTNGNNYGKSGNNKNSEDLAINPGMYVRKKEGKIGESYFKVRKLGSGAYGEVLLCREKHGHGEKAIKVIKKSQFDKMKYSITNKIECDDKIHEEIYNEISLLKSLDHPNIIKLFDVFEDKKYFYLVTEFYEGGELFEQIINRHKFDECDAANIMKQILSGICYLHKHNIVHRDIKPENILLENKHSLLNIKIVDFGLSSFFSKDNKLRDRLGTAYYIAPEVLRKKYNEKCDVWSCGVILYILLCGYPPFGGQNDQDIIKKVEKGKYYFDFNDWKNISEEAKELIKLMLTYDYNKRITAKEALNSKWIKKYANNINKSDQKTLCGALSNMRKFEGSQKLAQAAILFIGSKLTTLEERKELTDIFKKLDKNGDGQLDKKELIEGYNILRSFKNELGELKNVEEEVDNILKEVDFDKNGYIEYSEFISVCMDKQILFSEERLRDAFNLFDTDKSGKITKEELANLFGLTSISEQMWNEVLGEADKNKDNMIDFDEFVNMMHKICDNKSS
The target in test [6] is Plasmodium falciparum protein kinase 6 (PK6, PF3D7_1337100) (UniProt Q8IDW1). Kind of test: PfPK6 kinase inhibitors, biochemical, TCAMS library (AID 1159586). The following applies: recombinant PfPK6, Kinase-Glo ATP depletion luminescence.
Plasmodium falciparum protein kinase 6 (PK6, PF3D7_1337100), sequence (Q8IDW1 1-305): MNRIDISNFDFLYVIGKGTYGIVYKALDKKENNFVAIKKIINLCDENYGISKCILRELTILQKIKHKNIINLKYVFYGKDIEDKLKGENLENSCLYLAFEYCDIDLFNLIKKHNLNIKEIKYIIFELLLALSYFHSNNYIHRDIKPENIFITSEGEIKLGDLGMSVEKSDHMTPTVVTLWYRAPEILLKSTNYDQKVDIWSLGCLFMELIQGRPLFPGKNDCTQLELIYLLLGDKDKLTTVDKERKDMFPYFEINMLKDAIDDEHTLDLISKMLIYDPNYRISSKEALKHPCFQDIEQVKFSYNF
In test [7] the target is Protein kinase 7 (PK7), Plasmodium falciparum 3D7 (PF3D7_0213400) (UniProt Q7YTF7). Put plainly: inhibition of Plasmodium PK7 catalytic activity – biochemical, TCAMS antimalarial set, Kinase-Glo luminescence (AID 1159587). The following applies: recombinant PfPK7, Kinase-Glo ATP depletion luminescence. On the technique in general: Kinase-Glo reads ATP consumption through a luciferase reaction.
Protein kinase 7 (PK7), Plasmodium falciparum 3D7 (PF3D7_0213400), sequence (Q7YTF7 1-343): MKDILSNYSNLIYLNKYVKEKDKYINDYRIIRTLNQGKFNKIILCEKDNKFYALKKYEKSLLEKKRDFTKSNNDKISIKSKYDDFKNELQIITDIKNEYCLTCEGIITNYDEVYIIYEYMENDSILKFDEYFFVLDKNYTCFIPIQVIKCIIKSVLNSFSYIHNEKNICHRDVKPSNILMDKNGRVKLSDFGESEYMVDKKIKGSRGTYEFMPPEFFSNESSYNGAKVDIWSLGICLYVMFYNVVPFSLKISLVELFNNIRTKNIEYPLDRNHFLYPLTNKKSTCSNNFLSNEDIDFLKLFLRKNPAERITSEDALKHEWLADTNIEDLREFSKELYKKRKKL

In test [8] the target is Calcium-dependent protein kinase 4 (Plasmodium falciparum (isolate 3D7)) (UniProt Q8IBS5). Kind of test: PfCDPK4 kinase inhibitors, biochemical, TCAMS library (AID 1159588; cut-off not given, nearly all actives have IC50 up to about 0.91 µM). The following applies: recombinant PfCDPK4, Kinase-Glo ATP depletion luminescence.
Calcium-dependent protein kinase 4 (Plasmodium falciparum (isolate 3D7)), sequence (Q8IBS5 whole entry, looked up): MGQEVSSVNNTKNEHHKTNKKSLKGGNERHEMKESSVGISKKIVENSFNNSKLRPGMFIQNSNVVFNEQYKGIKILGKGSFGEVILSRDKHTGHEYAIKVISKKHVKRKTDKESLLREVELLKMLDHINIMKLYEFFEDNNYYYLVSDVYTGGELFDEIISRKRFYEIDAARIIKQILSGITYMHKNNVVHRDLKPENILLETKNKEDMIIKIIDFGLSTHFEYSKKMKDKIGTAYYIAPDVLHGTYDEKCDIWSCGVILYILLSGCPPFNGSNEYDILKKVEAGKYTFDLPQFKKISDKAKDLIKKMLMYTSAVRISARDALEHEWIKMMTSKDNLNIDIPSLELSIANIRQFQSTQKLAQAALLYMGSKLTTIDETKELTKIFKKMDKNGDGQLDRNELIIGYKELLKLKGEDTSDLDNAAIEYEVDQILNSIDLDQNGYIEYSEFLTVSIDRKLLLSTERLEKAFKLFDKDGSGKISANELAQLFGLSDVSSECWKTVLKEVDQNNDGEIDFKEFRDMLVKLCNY

Molecules are shown by their SMILES. A number with no mark means an inactive call. For some assays here: Results with a measured potency or affinity are listed apart. The source made the active and inactive calls. Unless noted, how the calls were made is not given here.

L-lactate dehydrogenase (Plasmodium falciparum (isolate CDC / Honduras)), sequence (Q27743 whole entry, looked up): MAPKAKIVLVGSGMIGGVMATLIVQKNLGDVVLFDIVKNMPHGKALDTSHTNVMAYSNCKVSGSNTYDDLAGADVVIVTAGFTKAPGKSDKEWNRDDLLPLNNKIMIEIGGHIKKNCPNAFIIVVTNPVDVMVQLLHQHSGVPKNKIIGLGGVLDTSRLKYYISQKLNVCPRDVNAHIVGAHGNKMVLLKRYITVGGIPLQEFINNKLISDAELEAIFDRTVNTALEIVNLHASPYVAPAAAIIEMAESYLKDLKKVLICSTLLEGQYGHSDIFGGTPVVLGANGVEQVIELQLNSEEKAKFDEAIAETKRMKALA

For the molecule `Cc1cc(N(C)C)nc(Nc2ccc(NC(=O)c3ccccc3C)cc2)n1`, the growth inhibition in test [1] is 16%; in test [4], 93% (active). The inhibition (usually the relative decrease from the control value, in per cent) in test [2] was -5%; in test [3] it was -2%. Further, the outcome in test [5], in test [6], in test [7] and in test [8] was inactive.
In the case of `Cc1ccccc1C1CCN(C2CCC(NC(=O)/C=C/c3ccccc3C(F)(F)F)CC2)CC1` (configuration not stated), the figures for the growth inhibition in test [1] and in test [4] were 6% and 83% (active), respectively. For the same molecule, the inhibition was 63% (active) in test [2] and -1% in test [3]. Further, the result in test [5], in test [6], in test [7] and in test [8] was inactive.
In the case of `CC(C)C[C@H](NC(=O)c1ccc(F)cc1)C(=O)N[C@H](/C=N/NC(=O)c1ccccc1)CCc1ccccc1`, the growth inhibition in test [1] was 61% (active); in test [4] it was 92% (active). In addition, the inhibition in test [2] is 1%; in test [3] it was -2%. The outcome in test [5], in test [6], in test [7] and in test [8] was inactive.
Regarding `CC(C)(C)NCC(O)COc1ccc(Cl)cc1C1=NNC(=O)CC1` (configuration not stated), the growth inhibition in test [1] is -1%; in test [4], 96% (active). Also, the results for the inhibition in test [2] and in test [3] were 6% and -2%, respectively. For the same molecule, the outcome in test [5], in test [6], in test [7] and in test [8] was inactive.
Regarding `Cc1[nH]c2ccccc2c1C(=O)C(C)Sc1n[nH]c(-c2ccccc2Br)n1` (configuration not stated), the growth inhibition in test [1] was 100% (active); in test [4], 101% (active). The inhibition in test [2] was -7%; in test [3], -3%. Besides, the outcome in test [5], in test [6], in test [7] and in test [8] was inactive.
For the molecule `CCc1nc(N)nc(N)c1CCCOc1ccccc1Cl`, the growth inhibition was 13% in test [1] and 92% (active) in test [4]. Moreover, the inhibition is 61% (active) in test [2] and 1% in test [3]. In addition, the result in test [5], in test [6], in test [7] and in test [8] was inactive.
Consider `O=C(Nc1cccc(C(F)(F)F)c1)Nc1ccc2nonc2c1`, for which the growth inhibition in test [1] was 76% (active); in test [4], 98% (active). Also, the results for the inhibition in test [2] and in test [3] were -4% and 5%, respectively. For the same molecule, the result in test [5], in test [6], in test [7] and in test [8] was inactive.
In the case of `CN(C)CCCOc1ccccc1CN1CC[C@H](NC(=O)c2ccc(Cl)c(Cl)c2)C1`, the values for the growth inhibition in test [1] and in test [4] were 54% (active) and 94% (active), respectively. In addition, the figures for the inhibition in test [2] and in test [3] were 42% and -3%, respectively. Besides, the outcome in test [5], in test [6], in test [7] and in test [8] was inactive.
For the molecule `O=C(O)C[C@H](NC(=O)CCCNC(=O)c1cccc(-c2ccc(Cl)c(Cl)c2)c1)C(=O)O`, the growth inhibition is -4% in test [1] and 91% (active) in test [4]. Moreover, the results for the inhibition in test [2] and in test [3] were 5% and -3%, respectively. Also, the outcome in test [5], in test [6], in test [7] and in test [8] was inactive.
As to `O=C(NCc1cccc(F)c1)Nc1ccc(-c2ccc(-c3nc4ccc(C(F)(F)F)cc4[nH]3)cc2)cc1`, the growth inhibition is 24% in test [1] and 100% (active) in test [4]. Moreover, the inhibition in test [2] is 46%; in test [3], 0%. Also, the result in test [5], in test [6], in test [7] and in test [8] was inactive.
On to `Cc1cc(N[C@@H](CC(C)C)C(=O)NCc2cccc(F)c2)nc(NCC2CCCCC2)n1`, for which the growth inhibition is 70% (active) in test [1] and 99% (active) in test [4]. Moreover, the results for the inhibition in test [2] and in test [3] were 3% and -3%, respectively. The outcome in test [5], in test [6], in test [7] and in test [8] was inactive.
With `CN(C(=O)c1nn(-c2ccccn2)c2nccc(-c3cccs3)c12)C1CCCCC1`, the growth inhibition was 1% in test [1] and 87% (active) in test [4]. For the same molecule, the inhibition is 4% in test [2] and -1% in test [3]. Also, the outcome in test [5], in test [6], in test [7] and in test [8] was inactive.
As for `CCNc1cc(C)nc(Nc2ccc(F)cc2)n1`, the growth inhibition in test [1] was 57% (active); in test [4], 101% (active). Moreover, the inhibition is 1% in test [2] and -7% in test [3]. Also, the result in test [5], in test [6], in test [7] and in test [8] was inactive.
As to `NC(N)=Nc1nccc(NCc2ccccc2)n1`, the growth inhibition was 48% in test [1] and 88% (active) in test [4]. For the same molecule, the inhibition in test [2] is 95% (active); in test [3], -1%. For the same molecule, the outcome in test [5], in test [6], in test [7] and in test [8] was inactive.
Regarding `CS(=O)(=O)c1ccc(CCNCc2ccc(-c3ccc(CN(C(=O)C4CCCC4)C4CCN(Cc5ccccc5)CC4)cc3)nc2)cc1`, the values for the growth inhibition in test [1] and in test [4] were 20% and 91% (active), respectively. The inhibition is 24% in test [2] and -6% in test [3]. The result in test [5], in test [6], in test [7] and in test [8] was inactive.
With `CCCCCCCN1CC[C@@H](CCCc2ccnc3ccc(OC)cc23)[C@@H](CCN)C1`, the growth inhibition in test [1] is 11%; in test [4] it was 102% (active). In addition, the inhibition in test [2] is 50% (active); in test [3], -5%. The outcome in test [5], in test [6], in test [7] and in test [8] was inactive.
`CCC1CCCCN1S(=O)(=O)c1ccc(NC(=O)c2cc(C)on2)cc1` (configuration not stated): the growth inhibition in test [1] is 53% (active); in test [4], 86% (active). Further, the inhibition in test [2] and in test [3] was 0% each time. The result in test [5], in test [6], in test [7] and in test [8] was inactive.
For `Cc1cc2c(cc1C(F)(F)F)N(C(=O)Nc1ccc(OCCN(C)C)c(C(F)(F)F)c1)CC2`, the growth inhibition in test [1] is 23%; in test [4], 93% (active). The inhibition in test [2] is 38%; in test [3], -2%. The result in test [5], in test [6], in test [7] and in test [8] was inactive.
Take `CSc1nnc2n(Cc3ccccc3)c(=O)c3c(n12)-c1ccccc1CC31CCCCC1`: the growth inhibition is -6% in test [1] and 93% (active) in test [4]. The inhibition in test [2] was 0%; in test [3], 1%. The outcome in test [5], in test [6], in test [7] and in test [8] was inactive.
